NALP1 inh – NALP1 inflammasome inhibitors in reconstituted yeast, colorimetric, S. cerevisiae, triplicate retest; S. cerevisiae NALP1/ASC/caspase-1 growth, X-gal OD620, 72 h; inhibition, % at 10 µM; 0.61% of 280,000 active; in the data active means inhibition mostly above about 24%, no sharp cut-off; inactive means mostly below about 32%
PolyA inhibitor – polyadenylation inhibitors in yeast reporter cells, primary screen, luminescence, S. cerevisiae | S. cerevisiae SKY197-pL101 polyadenylation reporter, beta-gal luminescence; efflux-impaired pdr1/pdr3 knockout yeast; score 100 = 6 SD above DMSO | 0.02% of 300,000 active | activity score, % at 12 µM;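 active means lowest replicate activity score at least 50, where 100 means six control SD above control mean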;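 further: yeast exposed to compound for 9 h at 30 °C; higher score means more reporter readthrough which indicates perturbed polyadenylation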
ZTA counter – ZTA (EBV) inhibition in EBNA-1 counter-screen; P03206; inhibition, % at 11 µM; ZTA-DNA binding, fluorescence polarization; 0.15% of 320,000 active; in the data active means inhibition above about 33%
Target sequence (P03206 whole entry, looked up): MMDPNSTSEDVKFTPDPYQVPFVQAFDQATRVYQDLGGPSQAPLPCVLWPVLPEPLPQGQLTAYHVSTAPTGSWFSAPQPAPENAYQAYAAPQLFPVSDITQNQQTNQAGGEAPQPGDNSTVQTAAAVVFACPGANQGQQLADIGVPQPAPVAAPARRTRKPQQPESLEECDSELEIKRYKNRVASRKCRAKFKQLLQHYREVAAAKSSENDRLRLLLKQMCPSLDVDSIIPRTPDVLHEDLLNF
EBNA-1 inh – EBNA-1 DNA-binding inhibitors, primary screen, biochemical, fluorescence polarization | inhibition, % at 14.8 µM | 0.34% of 300,000 active | AID 1950, 2009; in the data active means inhibition above about 28%
dFosB act-1 – activators of delta FosB homodimer, primary screen, biochemical, fluorescence polarization, TAMRA-CDK5 oligo, single point; activation, % at 25 µM; purified delta FosB; percent of positive-control signal above neutral wells; 0.99% of 340,000 active;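 active means mean activation above about 17%, with every replicate also reaching it, limit read from the data, passing the limit was not always enough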
Target sequence (P13346 whole entry, looked up): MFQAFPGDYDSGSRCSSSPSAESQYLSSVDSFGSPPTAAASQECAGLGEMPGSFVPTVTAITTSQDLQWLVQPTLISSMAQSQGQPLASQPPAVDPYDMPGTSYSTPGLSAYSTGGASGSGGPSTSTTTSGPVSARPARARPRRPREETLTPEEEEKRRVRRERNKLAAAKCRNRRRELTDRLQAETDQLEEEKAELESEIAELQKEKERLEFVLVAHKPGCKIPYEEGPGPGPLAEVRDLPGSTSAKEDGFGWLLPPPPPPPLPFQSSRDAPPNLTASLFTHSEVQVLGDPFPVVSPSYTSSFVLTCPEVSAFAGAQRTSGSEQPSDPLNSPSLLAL
NLRP3 yeast inh – NALP3 inflammasome inhibitors in reconstituted yeast, primary screen, luminescence, uHTS. 0.39% of 330,000 active. AID 2825, 2010. Yeast reconstituted NLRP3/ASC/caspase-1, beta-gal luminescence, 24 h. inhibition, % at 10 µM;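 active means inhibition of 50% or more; inactive means inhibition below 50%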;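 further: plate controls were induced DMSO wells for no effect and uninduced yeast grown without galactose for full effect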
dFosB act-2 – activators of mouse delta FosB DNA binding, confirmation, biochemical, fluorescence polarization, TAMRA-CDK5 oligo, cherry-picked samples; 2,400 tested, under 10 active; activation, % at 24.9 µM; shares compounds with dFosB act-1; purified delta FosB; normalised: neutral wells 0, positive control 100;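 active means highest replicate activation at or above 34% and every replicate reaching that threshold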;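 further: higher polarization means more probe DNA bound by delta FosB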
Active calls of the source: *; ? = inconclusive; nt = no result given. Only some compounds are listed: those with a hit (about 2.2% of all), similar ones and a draw of the others.

SMILES	NALP1 inh	PolyA inhibitor	ZTA counter	EBNA-1 inh	dFosB act-1	NLRP3 yeast inh	dFosB act-2
O=C(COc1ccc(S(=O)(=O)N2CCOCC2)cc1)Nc1ccccc1Cl	-20.5	-14.3	1.2	1.7	-16.8	4.6	nt
Cc1ccc(C(=O)Nc2ccc3c(c2)C(=O)NC3=O)cc1	23.7	-4.9	1.4	-4.8	35.4*	8.9	5.1
COc1ccnc(N=CNOCc2cccc(C(F)(F)F)c2)c1C#N	6.3	-2.4	-3.1	-32.4	-10.4	3.8	nt
COc1ccc(C(=O)NC(=S)N2CCOCC2)cc1[N+](=O)[O-]	1.8	-8.6	-1.5	-0.6	-5.4	13.4	nt
O=C(CSc1ccc(-c2ccc3c(c2)OCO3)nn1)Nc1nccs1	-12.1	-1.1	15.0	13.7	35.7*	-3.6	-4.2
O=C(COc1ccccc1Cl)Nc1ccc(NC(=O)c2ccco2)cc1	9.5	-0.3	-0.2	8.8	21.4*	10.1	6.5
CCOC(=O)[C@H]1[C@H]2COc3ccc(C)cc3[C@@H]2N2C(=O)c3ccccc3NC(=O)[C@@]12C	nt	nt	-20.7	-0.8	-2.2	-7.9	nt
COc1ccccc1NC(=O)CSc1nc2n[nH]c(C)c2c(=N)n1-c1ccccc1Cl	-33.5	16.4	1.3	11.0	53.1*	6.7	-1.9
NCCNc1ccc([N+](=O)[O-])c(Sc2nc3ccccc3[nH]2)c1	23.7	17.5	29.3	6.4	25.4*	8.2	0.1
Cc1cc(C)cc(N2C(=O)CCN(Cc3ccccc3)C2=O)c1	nt	-1.3	4.6	5.4	1.8	25.8	nt
CC(=O)Nc1ccc2nc(NC(=O)COc3cccc(C)c3)sc2c1	9.2	2.2	3.3	-4.2	46.9*	10.9	6.9
Cc1ccc(NC(=O)/C(C#N)=C/c2ccc(C)s2)c(C)c1	4.4	10.1	3.4	-0.1	16.7*	10.7	3.8
COc1cc2[nH]c(=O)n(CCCCCC(=O)NCCCN3CCC(C)CC3)c(=O)c2cc1OC	0.1	4.7	-10.3	3.5	4.0	9.5	nt
Cc1ccc(Sc2cc(Cl)nc(N)n2)cc1	11.4	-0.4	-4.0	10.2	58.3*	23.9	3.0
COc1ccc(-c2ccc3c(=O)cc(-c4ccsc4)oc3c2)cn1	nt	nt	nt	nt	-140.8	22.5	nt
CC(C)(C)C(=O)Nc1ccc(Cc2ccncc2)cc1	nt	4.5	6.7	0.3	-1.6	nt	nt
CCN1C(=O)c2cccc3c(NC(=O)c4cccc(N5C(=O)CCC5=O)c4)ccc1c23	34.8	19.7	-2.3	9.7	-0.5	1.2	nt
Cc1ccnc(NC(=O)CNC(=O)c2ccccc2Br)c1	9.3	5.9	0.9	8.7	1.3	-1.3	nt
C=CCNC(=O)Nc1ccc2oc(C)nc2c1	16.2	16.9	-15.0	-1.7	0.9	8.8	nt
CC1CCN(CCNC(=O)C2CCCN(S(=O)(=O)c3cccc4nsnc34)C2)CC1 (configuration not stated)	16.3	-2.9	11.6	3.5	-2.0	14.9	nt
O=S(=O)(c1ccc(Cl)cc1)N1CCc2ccccc21	19.8	15.2	-2.8	-2.0	17.7*	2.0	-10.5
C/C(=N/NC(=O)CNC(=O)c1cccnc1)c1ccc(Cl)c(Cl)c1	1.9	5.3	15.7	14.3	-6.1	2.3	nt
Cc1ccc(Cn2c(=O)n(-c3ccccc3)c(=O)c3ccc(C(=O)NCc4ccco4)cc32)cc1	17.0	-0.3	1.3	10.2	26.3*	-0.6	7.4
Cc1ccc(C(=O)NCCCN2CCOCC2)c(Cl)c1	14.4	-2.2	2.7	-3.2	-5.7	19.8	nt
CC(C)COc1ccc(C(=O)Nc2ccc([N+](=O)[O-])cc2)cc1	6.2	-17.8	-0.8	-1.2	-8.3	14.3	nt
SMILES	NALP1 inh	PolyA inhibitor	ZTA counter	EBNA-1 inh	dFosB act-1	NLRP3 yeast inh	dFosB act-2
CC(=O)Nc1ccc2nc(NC(=O)COc3ccc(C)cc3)sc2c1	8.6	-18.3	-8.4	0.5	19.3*	1.9	-6.3
CCOC(=O)N1CCN(c2nc3ccc(C)cc3n3cnnc23)CC1	-13.0	4.9	nt	nt	-4.2	15.2	nt
O=C(Nc1ccc(Cl)cc1)C1C2C=CC3(O2)C1C(=O)N(CCCN1CCCCC1)C3C(=O)NC1CCCCC1 (configuration not stated)	17.6	-1.0	-15.5	1.0	-10.8	1.9	nt
O=C(CCC(=O)c1ccc(Oc2ccccc2)cc1)Nc1cccc(Cl)c1	12.4	9.8	9.5	-3.2	26.2*	18.6	-0.2
O=C(Nc1ccc(Cl)cc1)Nc1nc(-c2ccccc2)cs1	4.9	-12.7	9.2	-1.4	29.8*	15.3	5.6
Cc1cc(C)cc(OC(=O)CCN2C(=O)c3ccccc3C2=O)c1	1.8	1.7	-6.8	-1.8	-2.5	12.8	nt
O=C(CSc1nc(-c2ccccc2)cc(=O)[nH]1)NCc1ccc2c(c1)OCO2	7.8	?	12.2	5.4	48.6*	26.2	3.2
O=C(NC(=S)Nc1ccc2oc(=O)ccc2c1)c1cccc(Cl)c1	8.9	-20.5	-2.9	-6.6	87.8*	18.7	0.2
CCN(CC)S(=O)(=O)c1cccc(NC2=NCC(C)S2)c1 (configuration not stated)	13.9	3.8	-3.3	-4.8	-6.4	17.6	nt
Cc1ccc(-c2cc3c(N=O)c4ccccc4c-3n[nH]2)cc1	-16.1	15.3	5.5	16.2	32.0*	4.6	1.7
O=C(Nc1ccc([N+](=O)[O-])cc1)Nc1nc(-c2ccc(Cl)s2)cs1	22.4	-15.3	0.2	-8.5	28.7*	nt	7.4
CCOc1ccc2nc(C)cc(Nc3ccc4c(c3)OCCO4)c2c1	11.9	-2.8	-2.7	0.5	43.5*	21.6	4.4
O=C(/C=C/c1ccc(F)cc1)NC(=S)Nc1ccccc1C(=O)NC1CCCCC1	4.3	13.3	2.2	9.8	21.6*	-25.4	3.5
O=C(NC1CC1)c1ccc2c(c1)S(=O)(=O)c1cc(Cl)ccc1C2=O	nt	nt	4.0	nt	nt	17.3	nt
CN1C(=O)Cc2cc(S(=O)(=O)N3CCN(c4ccccc4F)CC3)ccc21	19.5	5.4	3.6	-0.3	-11.0	4.7	nt
Cc1cc(C)c(C)c(C(=O)COC(=O)CNC(=O)CN2C(=O)c3ccccc3C2=O)c1C	35.6	-1.8	22.1	13.2	43.2*	-3.8	?
CCc1cc(C(=O)Nc2cc(S(=O)(=O)N(CC)CC)ccc2N2CCOCC2)sc1C	nt	6.4	12.2	-9.4	-4.2	27.5	nt
Cc1cccc(NC(=O)CN2C(=O)S/C(=C\c3ccccn3)C2=O)c1	10.5	-0.2	11.2	3.8	40.7*	1.0	4.1

High-throughput results as filed in PubChem.
